In assay [1] the target is Lysosomal acid glucosylceramidase (Homo sapiens) (UniProt P04062). As to the kind of experiment: Glucocerebrosidase-p2 (AID 348; in the data active means potency below about 10 µM; further: potency means the concentration at half of the fitted maximal effect). The settings on record: purified GBA, blue fluorogenic substrate, 40 min. An outline of the steps:
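Normal human glucocerebrosidase (0.2 nM) with blue fluorogenic substrate (80 uM final) in citrate/phosphate pH 5.9 with 10mM sodium taurocholate, 0.01% tween-20; 40 min RT, NaOH/glycine stop; fluorescence Ex 365/Em 440; AC50 from a titration from 0.6 nM upwards.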

A short description of assay [2]: AP1 Signaling Pathway (AID 357).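 Further: ME-180 reporter cells stimulated with EGF at its EC50 level; on the % scale 0 is the no-effect control and ±100 the full control effect.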 The settings on record: ME-180 AP-1-bla reporter, EGF-induced, beta-lactamase ratio, 5 h; at 7.69 µM (top of the series) unless noted. Put shortly:
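In this screen, ME-180 cells in Opti-MEM with 0.5% dialyzed FBS received EC50 EGF and compound titrations for 5 h. AP-1 reporter beta-lactamase was detected via CCF4 ratio, giving AC50 for positive and negative modulators.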

Assay [3] concerns the target Cytochrome P450 1A2 (Homo sapiens) (UniProt P05177). The experiment in a line: p450-cyp1a2 (AID 410; calls by dose curve; further: potency means the concentration at half of the fitted maximal effect;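 on activity change, negative = inhibition: -100% = full effect of reference inhibitor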). The following applies: recombinant CYP1A2, luciferin-ME demethylation, luminescence; series mostly up to 57 µM. Put shortly:
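20nM CYP1A2, 100uM Luciferin-ME (=Km), 100mM KPO4; cpd 10 min RT; +NADPH regen, 60 min RT; stop/detect 20 min; luminescence. Normalized to furafylline 57 uM = full inhibition.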

The nature of assay [4]: NFAT Signaling Pathway (AID 444).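 Further: carbachol stimulus at about its EC50 of 1 µM final; on the % scale 0 is the no-effect control and ±100 the full control effect.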 The following applies: Jurkat NFAT-bla M1, carbachol, beta-lactamase ratio, 5 h; at 7.69 µM (top of the series) unless noted. Put shortly:
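Jurkat cells carrying an NFAT-driven β-lactamase reporter and co-transfected muscarinic M1 receptor were treated with compound plus carbachol (1 uM final, an EC50 level) for 5 h at 37 °C. CCF4 loading followed for 1 h at RT; 460/530 nm ratio gave %activity.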

Assay [5] can be described thus: Stat Signaling Pathway (AID 446).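 Further: ME-180 cervical cancer cells given 40 pM IL-6 alongside compound; SIE-controlled beta-lactamase reporter measured as 460/530 nm FRET emission ratio; on the % scale 0 is the no-effect control and ±100 the full control effect.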 The settings on record: ME-180 (cervical carcinoma) SIE beta-lactamase reporter, IL-6 stimulated, 5 h; at 7.69 µM (top of the series) unless noted. An outline of the steps: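 Emission at 460 and 530 nm (excitation 405 nm) reports SIE-controlled beta-lactamase in ME-180 cells. Cells received compound with 40 pM IL-6 for 5 hrs at 37 C; data scaled between 300 pM IL-6 and 125 nM JAK-inhibitor controls.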

Assay [6] deals with Glucocorticoid receptor (Homo sapiens) (UniProt P04150). As to the kind of experiment: GR-EFC Redistribution (AID 451; calls by dose curve; further: potency means the concentration at half of the fitted maximal effect). The following applies: CHO-K1 GR-EFC translocation, beta-gal luminescence, 2 h. Put shortly:
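CHO-K1 cells stably expressing nuclear-localized β-gal enzyme acceptor and GR fused C-terminally to the enzyme donor fragment; ligand-driven nuclear translocation restores β-gal by complementation. Compounds titrated up to 46 uM final, 2 h at 37 °C; luminescence read.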

Assay [7] deals with Mitogen-activated protein kinase 10 (Mus musculus) (UniProt Q61831). As to the kind of experiment: JNK3 AlphaScreen Assay (AID 530).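 Further: kinase came from lysate of stimulated human HepG2 cells; signal reports phosphorylation of biotinylated GST-cJun 1-79 at Ser73 with 10 µM ATP; on the % scale 0 is the no-effect control and ±100 the full control effect.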 The following applies: JNK3 lysate, c-Jun phosphorylation; series mostly up to 57.1 µM. Put shortly:
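Biotinylated GST-cJun(1-79) served as substrate for JNK3 in HepG2 lysates stimulated with IL-1beta and TNF-alpha. ATP was 10 uM final, pH 7.6. Ser73 phosphorylation was quantified by AlphaScreen (680 nm excitation).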

Assay [8] concerns the target 3',5'-cyclic-AMP phosphodiesterase 4B (Homo sapiens) (UniProt Q07343). The experiment in a line: qHTS Assay for Inhibitors of PDE-IV (AID 607; active means well fitted activation curve with a large enough effect in the main read-out, with a control signal flat, not every such curve was filed as active; further: % of control where 0% means no effect). The settings on record: HEK293 ACTOne CNG channel cells, membrane potential fluorescence; series mostly up to 22.9 µM. Put shortly:
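The readout is membrane depolarisation from a cAMP-sensing CNG channel, detected with a potential dye at ex 535/em 590. Cells were HEK293-derived (endogenous PDE-IV) at 1000 cells/well, titrated up to 22.9 uM final.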
(In general: qHTS replaces the single test concentration by a dilution series.)

Assay [9] deals with Cytochrome P450 3A4 (Homo sapiens) (UniProt P08684). The experiment in a line: qHTS Assay for Activators of Cytochrome P450 3A4 (AID 885; active means well fitted curve in the direction sought with a large enough effect; an effect the other way counts as inactive or inconclusive; further: nearly all actives have a fitted effect of over 65% in size). The settings on record: recombinant CYP3A4, Luciferin-PPXE luminescence, 60 min; series mostly up to 57.1 µM. Put shortly:
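Activators are scored by enhanced luminescence from CYP3A4 conversion of luciferin-PPXE (25uM, equal to KM) to luciferin, after 60 min at RT with an NADPH-regenerating system.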

Assay [10] in a line: qHTS Assay for Lipid Storage Modulators (AID 1519; calls by dose curve). The settings on record: Drosophila S3 cells, BODIPY lipid droplet/cell ratio, laser cytometry, cells loaded with oleic acid; for activity change, negative = inhibition: at 57.5 µM (top of the series). An outline of the steps:
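Cells seeded at 5,000 per well were treated with compounds over a concentration series and loaded with oleic acid (400 uM, as added). Lipid droplet fluorescence (488 nm excitation, 500-530 nm channel) was read by laser-scanning cytometry and normalized to 20 uM Triacsin C.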

In assay [11] the target is Glucocorticoid receptor (Homo sapiens) (UniProt P04150). As to the kind of experiment: GR-GFP Redistribution (AID 450;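 active means compounds whose dose series gives a full or clear partial fitted curve of increased nuclear translocation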; further: potency means the concentration at half of the fitted maximal effect). The following applies: U2OS GR-GFP nuclear translocation, laser cytometry, 2 h.
The target of assay [12] is Cytochrome P450 2D6 (Homo sapiens) (UniProt P10635). The experiment in a line: qHTS Assay for Inhibitors and Substrates of Cytochrome P450 2D6 (AID 891; active means well fitted curve in the direction sought with a large enough effect; an effect the other way counts as inactive or inconclusive; further: potency means the concentration at half of the fitted maximal effect; nearly all actives have a fitted effect of over 60% in size). The settings on record: recombinant CYP2D6, luciferin-ME EGE luminescence; series mostly up to 57.1 µM. Put shortly: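 Luminescent read-out of luciferin formed by 5 nM human CYP2D6 demethylating 30 uM Luciferin-ME EGE (Km level) over 60 min at room temperature after NADPH regeneration addition. Data normalized to full inhibition by 1.43 uM quinidine.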

The nature of assay [13]: Confirmation and Secondary Assay for Modulators of Hemoglobin Beta Chain Splicing at IVS2 654 locus (AID 910; active means well fitted curve in the direction sought with a large enough effect; an effect the other way counts as inactive or inconclusive; further: % of control where 0% means no effect). The following applies: HeLa EGFP-654 splicing reporter, GFP fluorescence, 48 h; series mostly up to 38.3 µM. An outline of the steps: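 HeLa cells stably carrying EGFP interrupted by mutant beta-globin IVS2-654 intron (CMV-driven) were treated with compound for 2 days at 37C; corrected splicing was scored as total peak GFP intensity per well (488 nm excitation, 500-520 nm emission).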

A short description of assay [14]: Confirmation and Secondary Assay for Modulators of Hemoglobin Beta Chain Splicing at IVS2 705 locus (AID 930; active means well fitted curve in the direction sought with a large enough effect; an effect the other way counts as inactive or inconclusive;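 further: HeLa cells stably expressing the EGFP-705 splicing reporter; GFP fluorescence per well restored by corrected splicing of the IVS2-705 intron in EGFP; % of control where 0% means no effect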). The settings on record: HeLa EGFP-705 splicing reporter, GFP fluorescence, 48 h; series mostly up to 38.3 µM. Put shortly: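 Read-out: total peak GFP fluorescence per well (488 nm excitation, 500-520 nm emission) by laser-scanning cytometry. Cells: HeLa EGFP-705 splicing reporter, 2 days compound exposure in Optimem/2% FCS.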

For assay [15], the target named is Ubiquitin carboxyl-terminal hydrolase 1 (Homo sapiens) (UniProt O94782). As to the kind of experiment: Inhibitors of USP1/UAF1: Pilot qHTS (AID 504865; active means well fitted curve in the direction sought with a large enough effect; an effect the other way counts as inactive or inconclusive;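 further: rhodamine fluorescence freed from ubiquitin-rhodamine substrate followed over time; top concentration of the series differs between compounds; on the % scale 0 is the no-effect control and ±100 the full control effect; nearly all actives have a fitted effect of over 35% in size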). The settings on record: purified USP1/UAF1, Ub-rhodamine cleavage fluorescence; series mostly up to 54.9 µM. An outline of the steps: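 USP1/UAF1 complex (1nM) preincubated with compound 15 min at room temperature, then Ub-Rho substrate (150nM final) added. Fluorescence read kinetically at 480/540 nm, 6 reads every 60 seconds. Buffer: 50mM HEPES pH 7.8, 0.5mM EDTA, 0.1 mg/ml BSA, 1mM TCEP, 0.01% Tween-20.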

[16] abbreviates: measured here: cell count channel max response.
The mark [17] stands for this setting: measured here: lipid channel max response.

Results filed as inconclusive are left out. Active and inactive are the calls of the source. Unless noted, the call rests on the fitted dose curve; in most records, active means well fitted curve in either direction with a large enough effect (not every such curve was filed as active); inconclusive means small, poorly fitted or top-dose-only effect, or another doubt; inactive means flat fitted curve, though single readings scatter.

The record followed here is PubChem BioAssay (NCATS).

Chain of 3',5'-cyclic-AMP phosphodiesterase 4B (Homo sapiens) (Q07343 whole entry, looked up): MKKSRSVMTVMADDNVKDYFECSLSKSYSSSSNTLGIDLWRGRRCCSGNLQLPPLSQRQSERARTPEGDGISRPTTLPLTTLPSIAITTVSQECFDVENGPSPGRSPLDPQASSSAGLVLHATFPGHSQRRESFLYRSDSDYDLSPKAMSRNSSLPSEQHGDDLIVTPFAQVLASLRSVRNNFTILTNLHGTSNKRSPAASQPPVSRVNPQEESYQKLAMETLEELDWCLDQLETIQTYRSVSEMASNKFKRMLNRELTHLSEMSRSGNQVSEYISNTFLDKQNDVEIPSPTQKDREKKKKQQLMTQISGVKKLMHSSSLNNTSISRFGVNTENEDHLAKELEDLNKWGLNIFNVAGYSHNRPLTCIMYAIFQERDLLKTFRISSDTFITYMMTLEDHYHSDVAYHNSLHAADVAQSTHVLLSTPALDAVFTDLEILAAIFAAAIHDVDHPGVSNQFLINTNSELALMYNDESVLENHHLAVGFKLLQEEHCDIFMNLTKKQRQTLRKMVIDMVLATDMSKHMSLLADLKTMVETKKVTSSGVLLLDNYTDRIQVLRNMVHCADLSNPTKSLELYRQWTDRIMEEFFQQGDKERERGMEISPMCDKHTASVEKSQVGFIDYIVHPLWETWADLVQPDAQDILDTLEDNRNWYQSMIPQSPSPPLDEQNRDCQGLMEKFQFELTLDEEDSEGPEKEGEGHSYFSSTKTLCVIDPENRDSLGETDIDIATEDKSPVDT
Chain of Lysosomal acid glucosylceramidase (Homo sapiens) (P04062 whole entry, looked up): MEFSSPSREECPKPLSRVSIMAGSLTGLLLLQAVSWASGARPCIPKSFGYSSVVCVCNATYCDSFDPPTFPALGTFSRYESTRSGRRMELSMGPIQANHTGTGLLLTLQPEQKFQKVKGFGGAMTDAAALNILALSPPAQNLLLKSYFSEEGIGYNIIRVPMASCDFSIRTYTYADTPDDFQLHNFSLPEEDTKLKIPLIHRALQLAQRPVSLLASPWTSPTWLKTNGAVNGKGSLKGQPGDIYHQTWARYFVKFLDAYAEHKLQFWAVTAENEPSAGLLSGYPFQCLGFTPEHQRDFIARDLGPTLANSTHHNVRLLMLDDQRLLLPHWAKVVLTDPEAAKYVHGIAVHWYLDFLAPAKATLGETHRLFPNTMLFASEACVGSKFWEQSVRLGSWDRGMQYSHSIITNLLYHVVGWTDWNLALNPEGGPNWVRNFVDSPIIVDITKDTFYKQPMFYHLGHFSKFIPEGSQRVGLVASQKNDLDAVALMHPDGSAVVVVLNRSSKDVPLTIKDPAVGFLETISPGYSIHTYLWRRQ
Chain of Cytochrome P450 1A2 (Homo sapiens) (P05177 whole entry, looked up): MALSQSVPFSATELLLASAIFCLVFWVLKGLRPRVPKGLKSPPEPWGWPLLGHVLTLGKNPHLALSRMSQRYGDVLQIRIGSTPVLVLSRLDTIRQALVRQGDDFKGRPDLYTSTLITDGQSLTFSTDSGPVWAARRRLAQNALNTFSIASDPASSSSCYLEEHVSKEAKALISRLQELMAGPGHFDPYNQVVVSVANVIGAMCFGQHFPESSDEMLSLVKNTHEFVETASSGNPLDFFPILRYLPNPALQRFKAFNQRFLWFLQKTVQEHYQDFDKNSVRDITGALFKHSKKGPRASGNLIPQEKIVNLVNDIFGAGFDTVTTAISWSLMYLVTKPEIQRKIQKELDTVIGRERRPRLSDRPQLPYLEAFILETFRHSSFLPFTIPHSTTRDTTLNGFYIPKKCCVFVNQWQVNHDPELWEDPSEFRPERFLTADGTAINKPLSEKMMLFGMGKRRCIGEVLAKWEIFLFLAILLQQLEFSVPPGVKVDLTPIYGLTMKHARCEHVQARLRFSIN
Chain of Glucocorticoid receptor (Homo sapiens) (P04150 whole entry, looked up, the tested form may be a part): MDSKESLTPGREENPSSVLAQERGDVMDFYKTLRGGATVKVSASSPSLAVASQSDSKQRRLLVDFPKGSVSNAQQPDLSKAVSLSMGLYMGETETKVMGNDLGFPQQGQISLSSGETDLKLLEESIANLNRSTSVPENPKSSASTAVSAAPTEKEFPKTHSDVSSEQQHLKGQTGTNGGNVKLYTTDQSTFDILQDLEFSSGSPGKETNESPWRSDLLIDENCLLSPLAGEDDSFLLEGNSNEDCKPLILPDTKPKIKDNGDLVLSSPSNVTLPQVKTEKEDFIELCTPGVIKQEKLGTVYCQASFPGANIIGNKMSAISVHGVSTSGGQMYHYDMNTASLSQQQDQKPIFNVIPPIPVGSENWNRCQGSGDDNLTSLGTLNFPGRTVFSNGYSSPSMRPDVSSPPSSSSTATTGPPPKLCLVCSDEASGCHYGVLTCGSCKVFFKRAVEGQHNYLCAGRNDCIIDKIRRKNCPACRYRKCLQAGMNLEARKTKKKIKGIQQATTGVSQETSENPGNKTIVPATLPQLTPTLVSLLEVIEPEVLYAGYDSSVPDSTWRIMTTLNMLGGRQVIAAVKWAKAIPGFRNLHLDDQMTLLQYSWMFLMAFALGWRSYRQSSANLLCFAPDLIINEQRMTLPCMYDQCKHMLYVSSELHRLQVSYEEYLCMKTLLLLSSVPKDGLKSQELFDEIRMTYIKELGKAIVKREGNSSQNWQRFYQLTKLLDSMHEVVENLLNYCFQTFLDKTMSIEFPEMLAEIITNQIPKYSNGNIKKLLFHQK
Chain of Cytochrome P450 2D6 (Homo sapiens) (P10635 whole entry, looked up): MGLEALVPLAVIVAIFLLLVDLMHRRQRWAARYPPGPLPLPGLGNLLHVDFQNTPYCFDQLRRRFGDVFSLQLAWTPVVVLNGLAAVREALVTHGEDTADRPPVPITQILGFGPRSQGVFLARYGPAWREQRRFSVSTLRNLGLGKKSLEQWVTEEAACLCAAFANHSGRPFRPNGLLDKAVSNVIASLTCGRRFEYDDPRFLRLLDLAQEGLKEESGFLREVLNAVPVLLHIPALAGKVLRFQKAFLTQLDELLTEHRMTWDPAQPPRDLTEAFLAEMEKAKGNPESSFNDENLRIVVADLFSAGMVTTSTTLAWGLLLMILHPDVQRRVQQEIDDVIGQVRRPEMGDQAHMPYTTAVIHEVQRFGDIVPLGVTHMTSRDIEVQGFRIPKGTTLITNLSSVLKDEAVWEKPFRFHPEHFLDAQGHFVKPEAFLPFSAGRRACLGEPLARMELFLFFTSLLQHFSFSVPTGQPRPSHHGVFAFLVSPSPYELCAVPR
Chain of Cytochrome P450 3A4 (Homo sapiens) (P08684 whole entry, looked up): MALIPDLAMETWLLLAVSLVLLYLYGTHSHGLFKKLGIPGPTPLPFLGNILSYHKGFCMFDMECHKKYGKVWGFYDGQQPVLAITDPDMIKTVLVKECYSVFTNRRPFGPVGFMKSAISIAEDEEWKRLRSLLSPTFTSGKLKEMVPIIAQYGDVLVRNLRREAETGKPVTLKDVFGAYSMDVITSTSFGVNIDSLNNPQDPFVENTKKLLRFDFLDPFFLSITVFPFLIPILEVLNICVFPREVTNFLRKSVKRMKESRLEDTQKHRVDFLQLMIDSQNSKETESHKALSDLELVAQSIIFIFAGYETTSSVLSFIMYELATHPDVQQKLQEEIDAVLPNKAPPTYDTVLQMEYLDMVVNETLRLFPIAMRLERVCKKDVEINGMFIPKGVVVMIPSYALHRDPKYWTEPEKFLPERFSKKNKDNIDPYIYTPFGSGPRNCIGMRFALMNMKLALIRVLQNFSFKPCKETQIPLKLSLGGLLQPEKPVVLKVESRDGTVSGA
Chain of Ubiquitin carboxyl-terminal hydrolase 1 (Homo sapiens) (O94782 whole entry, looked up): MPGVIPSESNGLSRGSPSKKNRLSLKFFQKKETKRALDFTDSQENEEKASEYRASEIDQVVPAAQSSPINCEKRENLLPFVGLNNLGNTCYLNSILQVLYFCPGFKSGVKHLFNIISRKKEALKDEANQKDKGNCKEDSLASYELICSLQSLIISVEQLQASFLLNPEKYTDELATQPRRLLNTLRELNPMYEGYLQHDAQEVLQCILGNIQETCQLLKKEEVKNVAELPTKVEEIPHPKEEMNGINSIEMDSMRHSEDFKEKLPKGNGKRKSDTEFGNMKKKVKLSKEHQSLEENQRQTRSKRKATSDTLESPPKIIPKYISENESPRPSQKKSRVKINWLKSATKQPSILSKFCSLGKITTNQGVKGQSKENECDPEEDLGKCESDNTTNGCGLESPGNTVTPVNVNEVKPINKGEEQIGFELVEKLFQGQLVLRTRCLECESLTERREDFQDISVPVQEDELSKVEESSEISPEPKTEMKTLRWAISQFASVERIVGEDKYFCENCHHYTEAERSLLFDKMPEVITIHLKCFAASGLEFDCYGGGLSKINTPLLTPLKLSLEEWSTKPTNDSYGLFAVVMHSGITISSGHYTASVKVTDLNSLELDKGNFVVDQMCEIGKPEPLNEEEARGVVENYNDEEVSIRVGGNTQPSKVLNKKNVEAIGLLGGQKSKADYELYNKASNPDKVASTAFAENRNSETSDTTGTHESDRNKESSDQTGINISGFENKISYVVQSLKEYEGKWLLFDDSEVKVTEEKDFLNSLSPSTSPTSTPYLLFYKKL

`CN1CC[C@@]2(CCCN(C(=O)c3cccn3C)C2)C1`: the Potency in assay [1] is > 11.4 µM (inactive); in assay [6], > 46 µM (inactive). Moreover, the activity change, negative = inhibition was 0.737% (inactive) in assay [2], 9.28% (inactive) in assay [4] and 2.7% (inactive) in assay [10]. Also, the Potency entry in [3], in assay [7], in assay [8] and in assay [9] was “inactive” each time. The activity, negative = inhibition in assay [5] is -1.28% (inactive). Further, the max response in assay [10] (setting [16]) is -0.284%; in [10] (setting [17]), 4.15%.

Consider `O=C(c1cc(C(F)(F)F)cc(C(F)(F)F)c1)N1CCC2(CC1)CN(Cc1ccccc1)C2`, for which the Potency was > 11.4 µM (inactive) in assay [1] and > 46 µM (inactive) in assay [6]. The activity change, negative = inhibition is -4.34% (inactive) in [2] and 1.87% (inactive) in assay [10]. Further, the Potency result in assay [3], in [7] and in [8] was “inactive” each time. Further, the activity, negative = inhibition in assay [5] is 9.42% (inactive). In addition, the max response in assay [10] (setting [16]) came to 22.2%; in assay [10] (setting [17]) it was 24.8%.

Consider `CN(C)Cc1ccccc1-c1ccc2ncnc(N(C)Cc3ccco3)c2c1`, for which the Potency was > 11.4 µM (inactive) in [1]; 2 µM (active) in assay [3]; > 46 µM (inactive) in assay [11]; > 46 µM (inactive) in [6]; 2 µM (active) in assay [12]. In addition, the results for the activity change, negative = inhibition in assay [2] and in [10] were 3.42% (inactive) and 3.94% (inactive), respectively. For the same compound, the activity, negative = inhibition in assay [5] was -16.1% (inactive). Also, the Potency result in assay [7], in assay [9], in assay [13] and in assay [15] was “inactive” in each case. The result in [14] was inactive. For the same compound, the values for the max response in assay [10] (setting [16]) and in [10] (setting [17]) were 7.91% and 12.6%, respectively.

With `N#Cc1ccc(CN2CC[C@@]3(CCCN(S(=O)(=O)c4ccccc4)C3)C2)cc1`, the Potency is > 11.4 µM (inactive) in assay [1], 15.8 µM (active) in assay [3] and > 46 µM (inactive) in assay [6]. The figures for the activity change, negative = inhibition in assay [2] and in [10] were 0.616% (inactive) and -4.95% (inactive), respectively. In assay [5], the activity, negative = inhibition was -5.91% (inactive). Besides, the Potency result in assay [7] and in assay [8] was “inactive” each time. In addition, the max response in assay [10] (setting [16]) was determined as 13.6%; in [10] (setting [17]) it was 7.48%.

For the compound `COc1cccc(-c2nc(N3CCNCC3)c3ccccc3n2)c1`, the Potency in assay [1] was > 11.4 µM (inactive); in [11], > 46 µM (inactive); in [6] it was > 46 µM (inactive). Moreover, the results for the activity change, negative = inhibition in [2], in assay [4] and in assay [10] were 21.6% (inactive), -0.232% (inactive) and 5.82% (inactive), respectively. The activity, negative = inhibition in [5] is -3.15% (inactive). Further, the Potency result in [7], in assay [8], in assay [13] and in assay [15] was “inactive” in each case. The compound was called inactive in assay [14]. In addition, the values for the max response in assay [10] (setting [16]) and in assay [10] (setting [17]) were -17.6% and -11.1%, respectively.

For `O=C(Nc1cccc(F)c1)N1CCCC2(CCN(C(=O)c3cc(C(F)(F)F)cc(C(F)(F)F)c3)CC2)C1`, the Potency in [1] was > 11.4 µM (inactive); in [3], 12.6 µM (active). For the same compound, the activity change, negative = inhibition in assay [2] was -25.5% (inactive); in assay [4], 23.3% (inactive); in assay [10], 0.997% (inactive). Also, in assay [5], the activity, negative = inhibition is -17.6% (inactive). The Potency result in assay [7] is “inactive”. The max response in [10] (setting [16]) was found to be 12.9%; in assay [10] (setting [17]) it was 17.1%.

With `COc1ccccc1CN1CCC2(CC1)CCN(S(=O)(=O)c1ccccc1)CC2`, the Potency was > 11.4 µM (inactive) in [1], > 46 µM (inactive) in assay [6] and 0.158 µM (active) in assay [12]. In addition, the figures for the activity change, negative = inhibition in assay [2] and in assay [10] were -0.16% (inactive) and 0.93% (inactive), respectively. The Potency result in assay [3], in [7] and in assay [8] was “inactive” each time. Also, the activity, negative = inhibition in assay [5] was 5.45% (inactive). For the same compound, the figures for the max response in [10] (setting [16]) and in [10] (setting [17]) were 19% and 23.6%, respectively.
